Entries with a potency or affinity are not part of this list.
Legend:
[1] = test system: Staphylococcus aureus; conditions: Concentration 32 ug.mL-1;; ASSAY_TEST Inhibition of Bacterial Growth; detection method Absorption (OD600); MEDIA CAMHB; plate type 384well; NBS; CORNING #3640; time 18 hr
[2] = test system: Escherichia coli; conditions: Concentration 32 ug.mL-1;; ASSAY_TEST Inhibition of Bacterial Growth; detection method Absorption (OD600); MEDIA CAMHB; plate type 384well; NBS; CORNING #3640; time 18 hr

SMILES	Inhibition [1] [%]	Inhibition [2] [%]
COc1ccc(C)cc1NC(=O)Cn1nc2ccc(SCc3ccc(Cl)cc3)nn2c1=O	8.35	-14.85
O=C(Cn1nc2c(N3CCOCC3)nccn2c1=O)Nc1cccc(C(F)(F)F)c1	4.69	-2.32
CCC(Sc1nnc2c(=O)n(-c3cccc(OC)c3)ccn12)C(=O)Nc1cc(C)ccc1C (centres undefined)	5.06	-5.33
O=C(Cn1nc2c(Oc3ccccc3)nccn2c1=O)Nc1ccc(Br)cc1F	-5.68	-11.64
CC(C)(C)Sc1ccc2nn(CC(=O)NCc3ccc(Cl)cc3)c(=O)n2n1	1.41	-5.27
Cc1cccc(N(CC(=O)OC(C)(C)C)S(=O)(=O)c2cccn3c(C)nnc23)c1	5.88	-7.68
CCCCN(C)C(=O)CSc1nnc2c(=O)n(Cc3ccc(F)cc3)ccn12	7.74	-2.27
Cc1cc2nn(CC(=O)Nc3cc(F)cc(F)c3)c(=O)n2c(Nc2ccc(F)c(C)c2)n1	7.29	-2.56
CCc1ccc(N(Cc2cccc(OC)c2)S(=O)(=O)c2cccn3c(C)nnc23)cc1	-1.7	-9.35
Cc1cc2nn(CC(=O)Nc3ccc4c(c3)OCCO4)c(=O)n2c(Nc2ccccc2C)n1	9.51	-1.19
CCOc1ccc(-n2ccn3c(SCC(=O)NCc4cccc(OC)c4OC)nnc3c2=O)cc1	12.04	-1.13
Cc1nnc2ccc(S(=O)(=O)N(Cc3ccccc3Cl)c3cccc(F)c3)cn12	-1.06	-5.9
COc1cccc(Sc2nc3ccccc3n3c(=O)n(CC(=O)Nc4ccccc4)nc23)c1	-1.75	-6.94
Cc1nnc2ccc(S(=O)(=O)N(CC(=O)OC(C)(C)C)c3ccc4c(c3)OCO4)cn12	2.93	-7.09
COc1ccc(NC(=O)Cn2nc3c(Sc4cccc(C)c4)nccn3c2=O)cc1Cl	-3.33	-13.54
COc1ccc(NC(=O)Cn2nc3c(N4CCCC(C)C4)nccn3c2=O)cc1OC (centres undefined)	-18.12	-13.91

SMILES	Inhibition [1] [%]	Inhibition [2] [%]
COc1ccc(CN(c2ccc(F)c(F)c2)S(=O)(=O)c2ccc3nncn3c2)cc1	-0.97	-4.01
O=C(CSc1nc2ccccc2n2cnnc12)Nc1ccc2c(c1)OCO2	4.59	-3.46
O=c1c2sccc2n2c(=O)n(Cc3c(F)cccc3Cl)nc2n1Cc1cccs1	6.51	0.39
O=C(Cn1nc2c3cc(-c4ccc(Cl)cc4)nn3ccn2c1=O)N1CCN(c2ccccc2)CC1	8.68	-1.74
CC(C)CCNC(=O)CSc1nnc2c(=O)n(Cc3ccc(F)cc3)ccn12	8.45	-0.48
Cc1ccccc1CN(c1ccc(Cl)cc1)S(=O)(=O)c1cccn2c(C)nnc12	11.54	1.89
O=C(Cn1nc2ccc(-c3ccccc3)nn2c1=O)Nc1ccc(Cl)c(C(F)(F)F)c1	6.21	-6.69
Cc1ccc(Sc2nccn3c(=O)n(CC(=O)Nc4ccc(Br)cc4)nc23)c(C)c1	-1.98	-4.39
O=S(=O)(c1ccc2nncn2c1)N(Cc1cc(F)cc(F)c1)c1ccc(F)cc1	2.59	-3.43
CCOc1ccc(-n2ccn3c(SCC(=O)c4ccccc4)nnc3c2=O)cc1	6.87	1.63
COc1ccc(NC(=O)Cn2nc3cc(C)nc(Nc4ccc(F)c(C)c4)n3c2=O)cc1	-1.45	-6.2
Cc1cc(C)c(NC(=O)Cn2nc3c(SCc4ccc(Cl)cc4)nccn3c2=O)c(C)c1	3.14	0.78
O=C(CSc1nnc2c(=O)n(-c3ccc(Br)cc3)ccn12)Nc1cccc(Cl)c1	2.58	-6.43
CCc1nnc2c(=O)n(CC(=O)Nc3ccc4c(c3)OCCO4)c3ccccc3n12	2.09	-4.51
CSc1ccc(CNC(=O)CCc2nnc3c(N4CCCCC4)nc4ccccc4n23)cc1	14.53	2
O=c1c2sccc2n2c(=O)n(Cc3ccc(F)cc3)nc2n1CCc1ccccc1	10.13	2.04

— ChEMBL document CHEMBL4513146, “CO-ADD screening of Karazin Kharkiv National University (Ukraine) compounds”
